Screening data (PubChem BioAssay)
The list is not random: actives were taken first. Their share in the collection is about 7.5%.
Rab9 prom act: activators of Rab9 promoter; Huh7 Rab9 promoter-luciferase reporter, luminescence, 24 h; Potency, µM (highest dose often 9.22 µM), inactives show top-dose activation, negative = inhibition, most hits filed as activators; hit rate 2.8% among 320,000; AID 485297; also: % of control where 0% means no effect; nearly all actives have a fitted effect of over 60% in size
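Huh7 cells stably carrying Rab9 promoter–luciferase reporter, plated 1500 cells/well, compound added after 2 h and incubated 24 h at 37 °C; luciferase luminescence then read after 10 min with detection reagent.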
FLuc counter: inhibits or activates purified firefly luciferase, miR-21 counter-screen; purified FLuc, Km substrates, luminescence inhibition; Potency, µM (series often up to 57.5 µM), without a hit: top-dose activity change, negative = inhibition, actives largely listed as inhibitors; hit rate 6.9% among 360,000; AID 588342;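 also: plate controls were vehicle for no effect and reference inhibitor for full effect; nearly all actives have a fitted effect of over 55% in size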
Target sequence (P08659 whole entry, looked up): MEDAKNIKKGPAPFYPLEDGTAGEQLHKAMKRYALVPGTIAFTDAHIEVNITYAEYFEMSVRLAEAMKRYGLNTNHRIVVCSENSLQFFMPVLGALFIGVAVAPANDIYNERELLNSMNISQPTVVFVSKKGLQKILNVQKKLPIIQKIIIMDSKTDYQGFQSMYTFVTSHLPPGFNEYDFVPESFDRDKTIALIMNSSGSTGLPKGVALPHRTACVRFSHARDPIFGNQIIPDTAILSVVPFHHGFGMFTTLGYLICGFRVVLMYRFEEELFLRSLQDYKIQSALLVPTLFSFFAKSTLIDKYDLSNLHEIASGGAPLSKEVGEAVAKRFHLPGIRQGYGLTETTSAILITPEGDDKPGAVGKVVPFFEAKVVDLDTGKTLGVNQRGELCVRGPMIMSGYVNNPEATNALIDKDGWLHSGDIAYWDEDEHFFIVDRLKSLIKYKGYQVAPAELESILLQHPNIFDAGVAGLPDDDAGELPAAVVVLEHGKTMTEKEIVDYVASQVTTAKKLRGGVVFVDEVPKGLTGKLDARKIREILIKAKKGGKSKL
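Biochemical qHTS of compounds, final roughly 60 µM downward over six points, against 10 nM purified firefly luciferase using Km concentrations of substrates (10 uM D-luciferin, 10 uM ATP) in Tris acetate pH 7.5 buffer; luminescence output.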
NPC1 promoter act: activates the NPC1 promoter | hit rate 2.4% among 320,000 | Potency, µM (series often up to 9.22 µM), without a hit: top-dose activation, usual class: activators | Huh7 NPC1 promoter luciferase reporter, 24 h | AID 485313; also: % of control where 0% means no effect; nearly all actives have a fitted effect of over 60% in size
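Compounds in DMSO were transferred onto Huh7 NPC1-luciferase reporter cells pre-incubated 2 h; after 24 h at 37 °C, Amplite reagent was dispensed and luminescence recorded 10 min later.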
ELG1 genotoxic: induces genotoxicity in HEK293T cells with luciferase-tagged ELG1; hit rate 1.3% among 330,000; Potency, µM (doses to about 46 µM), without a hit: at the top dose activity change, positive = activation, actives largely listed as activators; AID 504466; HEK293T ELG1-luciferase reporter, luminescence, 16 h; also: % of control where 0% means no effect; nearly all actives have a fitted effect of over 60% in size
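DMSO vehicle served as control against compound-treated ELG1-luciferase HEK293T cells; exposure lasted 16 hr at 37 °C and 5% CO2, followed by ONE-Glo luminescence detection after 30 min.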
SMN2 splice enh: SMN2 splice variant enhancement. hit rate 2.8% among 210,000. AID 1458. HEK293 SMN2-luciferase splicing reporter, luminescence, 30-36 h. Potency, µM (top dose mostly 46.1 µM), without a hit: at the highest dose activity change, positive = activation, actives largely listed as activators; also: % of control where 0% means no effect; nearly all actives have a fitted effect of over 55% in size
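qHTS luciferase splicing reporter: luminescence rises when SMN2 exon 7 is included in transfected HEK293 cells. Compound exposure lasted 30-36 h at 37C, with 4.5 mM final sodium butyrate as control, followed by a ONE-Glo read.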
* hit, by the source's call; ? = inconclusive; nt = not tested or not shown; [ ] = remark or other dose. Calls follow the shape of the dose curve; as a rule, active = well fitted curve in the direction sought with a large enough effect; inconclusive = small, poorly fitted or top-dose-only effect, or another doubt; inactive = no such curve, though single readings can be large; an effect the other way counts as inactive or inconclusive. Potency is read from the fitted curve at half-maximal effect.

SMILES | Rab9 prom act | FLuc counter | NPC1 promoter act | ELG1 genotoxic | SMN2 splice enh
CC(=O)c1ccc(NC(=O)C(C)OC(=O)c2ccc3c(c2)nc(C)n3-c2ccccc2)cc1 (configuration not stated) | 4.7% | ? | 17.0% | ? | ?
CCc1ccc(C(=O)COC(=O)c2cccnc2Cl)cc1 | 6.8% | 0.426µM* | 1.3% | -2.3% | 19.8%
O=C(COC(=O)C12CC3CC(CC(O)(C3)C1)C2)Nc1ccc(Cl)cc1F | 1.26µM* | 7.57µM* | ? | ? | nt
O=C(O)c1ccccc1C(=O)NCCCCCCNC(=O)c1ccccc1C(=O)O | -0.4% | 2.5% | 0.7% | -2.7% | nt
Cc1cccc(C)c1NC(=S)N/N=C/c1ccccc1C(=O)O | -3.4% | 2.6% | 0.1% | -0.2% | nt
COc1ccc(OCC(=O)Nc2ccc(C(=O)Nc3ccccc3C(=O)O)cc2)cc1 | 18.1% | ? | 20.8% | 4.1% | nt
Cc1oc(-c2ccc(-c3ccccc3)cc2)nc1CN1CCN(CC(=O)N(C)C)CC1 | ? | 5.36µM* | ? | ? | nt
CCCOc1ccc(NC(=O)C2CC(=O)N/C(=N/N=C(C)/C=C/c3ccc(N(C)C)cc3)S2)cc1 (configuration not stated) | ? | 2.39µM* | ? | 14.2% | 12.6µM*
O=C(c1nc2ccccn2c1CN1CCN(c2ccccc2O)CC1)N1CCCC1 | -5.0% | 0.5% | -2.2% | -6.8% | nt
CCOC(=O)C(CC(=O)c1ccccc1)CC(=O)c1ccccc1 | 23.0% | 13.5µM* | ? | 17.3% | nt
Cc1cc(C)nc(S/C=C/C(=O)c2ccccc2F)n1 | -10.8% | 1.51µM* | -9.3% | ? | nt
Cc1nn(CC(=O)OCCOc2ccc(Br)cc2)c(C)c1[N+](=O)[O-] | 0.1% | 4.0% | -0.8% | 1.7% | 3.3%
O=[N+]([O-])c1ccccc1/C=N/Nc1nccnc1Cl | 3.55µM* | 26.9µM* | ? | ? | 22.0%
N#Cc1c(C(F)(F)F)cc(-c2ccccc2)nc1SCC(=O)Nc1sc2c(c1C#N)CCC2 | -19.6% | 1.8% | -10.5% | -6.0% | nt
O=C(CN1C(=O)COc2ccccc2C1=O)c1ccc2c(c1)OCCO2 | -3.2% | 6.75µM* | -4.0% | 5.4% | nt
COc1ccc(-c2nc(Cc3ccc(Cl)cc3)no2)cc1OC | 0.9% | -1.8% | 8.9% | 7.4% | -14.3%
Cc1ccc(O)c(-c2cc(-c3ccccc3C)[nH]n2)c1 | -0.5% | ? | -2.5% | 1.1% | 27.2%
O=C1COc2ccc(C(=O)COC(=O)c3ccc4ccccc4n3)cc2N1 | -6.1% | -6.4% | 3.9% | 0.8% | -4.4%
Fc1ccc2nc(Nc3ccccc3)sc2c1 | 2.24µM* | 7.57µM* | 2.82µM* | ? | 15.8µM*
Nc1ccc(-c2nc3c(Cl)c(N)ccc3[nH]2)cc1 | ? | 12µM* | ? | 16.6% | ?
COc1cccc(NC(=O)CSc2ccccn2)c1 | ? | 15.1µM* | ? | ? | ?
O=C(CCSc1ccccc1)NCCSCc1ccccc1 | -3.9% | 21.3µM* | 2.6% | 1.3% | 6.1%
O=C(N/N=C/c1ccccn1)c1cc(C2CC2)[nH]n1 | 1.58µM* | 19µM* | ? | 18.3µM* | ?
CCc1nc2sc3c(c2c(=O)o1)CCCC3 | 1.3% | ? | -0.4% | ? | 12.7%
CC1=NN(c2ccccc2)C(=O)/C1=C/c1ccc(Cl)cc1 | 0.1% | ? | 0.1% | -6.0% | nt
SMILES | Rab9 prom act | FLuc counter | NPC1 promoter act | ELG1 genotoxic | SMN2 splice enh
Cc1ccc(CSc2nc3ccncc3n2Cc2nc(-c3ccccc3C)oc2C)cc1 | nt | 4.78µM* | nt | nt | ?
CC1=N/C(=C/c2ccc([N+](=O)[O-])cc2)C(=O)N1c1ccc(Cl)cc1Cl | -0.1% | -2.1% | 0.2% | -18.9% | -51.1%
Cc1ccc2nc(-c3ccc(NS(=O)(=O)c4ccccc4)cc3)sc2c1 | 12.5% | 13.5µM* | 15.1% | 7.4% | 2.7%[1.84 µM]
CCN(CC)c1ccc(/C=N/N2C(=O)c3ccccc3C2=O)cc1 | -1.9% | 4.26µM* | -0.3% | -0.2% | -14.9%
C/C(=N\NC(=O)c1ccco1)c1ccc(NC(=O)c2ccccc2)cc1 | ? | ? | ? | 20.1% | ?
O=C(NCc1ccccc1)C(c1ccco1)N(C(=O)c1ccccn1)c1ccccc1 (configuration not stated) | -1.2% | 1.7% | -4.3% | -10.6% | nt
Cc1ccc(C(=O)NC(=S)Nc2ccccc2C(F)(F)F)cc1C | -2.4% | 23.9µM* | 2.6% | 1.2% | -16.9%
COc1ccccc1/C=N/NC(=O)CC(=O)Nc1ccc(Cl)c(Cl)c1 | -5.1% | -11.1% | -2.4% | -1.6% | -3.5%
O=C(NNC(=O)c1ccccc1C(=O)O)c1ccc(-c2ccccc2)cc1 | 0.5% | 16.9µM* | -3.9% | 1.7% | 2.8%
CCOc1ccc(CC(=O)N2CCN=C2SC)cc1 | 7.2% | ? | 0.3% | -2.4% | -15.6%
COC(=O)COc1ccc(C)cc1-n1nc2ccccc2n1 | -4.4% | -6.8% | -1.0% | -0.2% | nt
Cc1ccc(Nc2nnc(SCC(=O)NC3CCCc4ccccc43)s2)cc1 (configuration not stated) | -4.0% | ? | -5.6% | -5.5% | -34.9%
CCc1ccc(NC(=O)c2noc3c2CCC3)cc1 | 0.562µM* | 0.675µM* | 1µM* | 0.82µM* | 12.6µM*
CN1CCCN(S(=O)(=O)c2cccc(C(F)(F)F)c2)c2nc3ccccc3nc21 | -8.8% | nt | 0.2% | -8.5% | nt
O=C(O)CCSc1ccccn1 | 11.4% | 4.7% | -5.3% | 0.4% | nt
O=C(O)c1cc(-c2c[nH]c3ccccc23)nc2cc3ccccc3cc12 | 25.3% | 0.675µM* | 27.5% | 17.4% | nt
COc1cccc(NC(=O)c2ccc3c(c2)N(C)CCS3)c1 | 3.55µM* | 2.69µM* | 1.26µM* | ? | nt
O=C(NCCc1ccccc1)c1ccc(Cn2c(SCc3ccc(F)cc3)nc3cccnc32)cc1 | nt | 4.78µM* | nt | nt | nt
O=C(Nc1ccc(N2CCOCC2)c(Cl)c1)c1ccc(-n2cnnc2)cc1 | 2.0% | -0.7% | -0.3% | 7.1% | nt
COc1ccc(N=C2NC(=O)S/C2=C\c2ccc(N(C)C)cc2)cc1 | ? | 21.3µM* | ? | ? | ?
CNC(=O)c1c(NC(=O)/C=C/c2ccccc2Cl)sc2c1CCC2 | nt | 9.53µM* | nt | nt | nt
O=C(NCc1cccs1)c1ccc(N2CCCCC2)nc1 | nt | 21.3µM* | nt | nt | ?
NS(=O)(=O)c1cccc(NC(=O)Nc2ccc(Cl)cc2)c1 | 17.8% | 7.57µM* | 29.7% | 6.4% | nt
O=C(CSc1nnc(-c2ccc(O)cc2)o1)Nc1cccc(O)c1 | -0.8% | ? | 12.8% | ? | nt
Clc1ccc(COn2nnc3ccccc32)c(Cl)c1 | nt | 3.79µM* | nt | nt | ?
O=C(CC(=O)c1ccccc1)Nc1cccnc1Cl | ? | 12µM* | ? | ? | 12.6µM*
O=C(Nc1ccccc1)N1CCC2(CC1)CCN(C(=O)c1ccco1)CC2 | nt | nt | nt | nt | -6.6%
O=C1CC(c2ccccc2)=Nc2ccccc2N1 | 27.4% | -11.9% | 1.9% | -2.4% | -7.5%
CCc1cc2c(=O)n3c(nc2s1)-c1[nH]c2ccc(OC)cc2c1CC3 | ? | -15.1% | ? | ? | 25.8%
